According to PubChem BioAssay (NCATS):
Inconclusive results are not listed. The source made the active and inactive calls. Calls come from the whole dose curve; as a rule, active = well fitted curve in the direction sought with a large enough effect; inconclusive = small, poorly fitted or top-dose-only effect, or another doubt; inactive = no such curve, though single readings can be large; an effect the other way counts as inactive or inconclusive.

Legend:
[1] = qHTS to identify inhibitors of the type 1 interferon - major histocompatibility complex class I in skeletal muscle: primary screen against the NCATS Pharmaceutical Collection (AID 1347407);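 note: luminescence of HiBiT knocked into endogenous HLA-B as interferon-induced MHC class I level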; note: potency is the fitted concentration of half-maximal effect; for activity change, negative = inhibition: % is set by controls: 0 for no effect and ±100 for the full control effect
How it was run: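 Immortalized human myoblasts (C25cl48) with HiBiT knocked into endogenous HLA-B*08:01 were stimulated with 4.0 ng/ml IFN-beta and treated with compounds ([…] top 46 uM) for 24 hrs at 37 C. HiBiT lytic luminescence read.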

[2] = biological target: Protein phosphatase 1D (Homo sapiens) (UniProt O15297); experiment: RapidFire Mass Spectrometry qHTS Assay for Modulators of WT P53-Induced Phosphatase 1 (WIP1) (AID 1347424);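 note: series mostly up to about 63 µM; plate controls were DMSO wells for no effect and GSK830371 inhibitor control at 10 µM for full effect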
Chain of Protein phosphatase 1D (Homo sapiens) (O15297 whole entry, looked up): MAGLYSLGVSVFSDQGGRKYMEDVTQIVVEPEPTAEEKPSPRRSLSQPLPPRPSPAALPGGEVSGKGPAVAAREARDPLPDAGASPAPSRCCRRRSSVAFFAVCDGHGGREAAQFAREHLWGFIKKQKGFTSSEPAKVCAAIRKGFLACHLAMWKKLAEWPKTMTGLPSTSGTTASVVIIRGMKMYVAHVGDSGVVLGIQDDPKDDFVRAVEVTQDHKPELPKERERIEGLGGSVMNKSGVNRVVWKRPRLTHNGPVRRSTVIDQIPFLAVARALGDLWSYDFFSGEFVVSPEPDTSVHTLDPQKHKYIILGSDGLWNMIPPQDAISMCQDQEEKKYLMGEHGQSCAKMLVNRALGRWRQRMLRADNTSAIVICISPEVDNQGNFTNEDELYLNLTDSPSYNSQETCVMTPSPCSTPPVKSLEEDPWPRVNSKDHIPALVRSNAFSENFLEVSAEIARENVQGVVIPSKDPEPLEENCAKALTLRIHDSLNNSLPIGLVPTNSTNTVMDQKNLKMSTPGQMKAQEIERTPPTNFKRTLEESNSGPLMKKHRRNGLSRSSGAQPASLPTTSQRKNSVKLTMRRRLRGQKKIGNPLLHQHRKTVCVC
How it was run: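 RapidFire MS readout of dephosphorylated VEPPL-S-QETFS product, with 1 uM isotope-labelled peptide standard. Reaction: 10 nM WIP1, 2 uM phosphopeptide substrate, 5 min, room temperature, after 1 h compound preincubation; stopped with 0.5% formic acid.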

[3] = biological target: Protein phosphatase 1D (Homo sapiens) (UniProt O15297); experiment: Rhodamine-PBP qHTS Assay for Modulators of WT P53-Induced Phosphatase 1 (WIP1) (AID 1347425); note: % of control where 0% means no effect
How it was run: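 Steps: enzyme with Rh-PBP sensor and compounds, room-temperature incubation of 1 hr, baseline read, addition of VEPPL-pS-QETFS (10 uM final), kinetic fluorescence reads at 525/598 nm. Activity equals final minus baseline signal.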

[4] = Primary qHTS for inhibitors of La Crosse Virus (LACV) - induced cell death in SH-SY5Y cells (AID 1508616); note: potency is the fitted concentration of half-maximal effect;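 for activity change: top concentration of the series differs between compounds; 0% = infected DMSO wells and 100% = uninfected DMSO wells; higher means more rescue of cells from virus-induced death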
How it was run: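 Rescue of virus-induced death was read as ATPLite luminescence after 6 days at 37C, scaled between DMSO wells with LACV and without virus. Cells were SH-SY5Y, 6000/well, infected at 0.01 MOI after compound addition.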

[5] = qHTS for inhibitors of adenylyl cyclases using a fission yeast platform: a pilot screen against the NCATS LOPAC library (AID 1347410);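 note: plate controls were DMSO vehicle for no effect and DPI positive control for full effect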
How it was run: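 S. pombe CHP2027 (AC9-GNAS-PDE4D2) carrying PKA-repressed fbp1-GFP, incubated 18 h at 30C in EMM with LOPAC compounds at up to 57 uM. GFP gain-of-signal read by laser scanning cytometry; DMSO negative control.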

[6] = Validation qHTS assay for inhibitors of Activation Induced Cytidine Deaminase (AID): UDG Counterscreen signal (AID 1347427); note: 0% is about no effect
How it was run: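 Fluorescence at 560 nm excitation, 665 nm emission reports UDG signal after 250 mM NaOH (2x) addition and 30 min. Enzymes (AID 1 uM, UDG 2 U/mL, at 4/3x) preincubated 10 min with compound, then 4 h with 4x 250 nM DJC20/DJC23 substrate at room temperature.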

[7] = biological target: Single-stranded DNA cytosine deaminase (Homo sapiens) (UniProt Q9GZX7); experiment: Validation qHTS assay for inhibitors of Activation Induced Cytidine Deaminase (AID): AID signal (AID 1347429); note: % is set by controls: 0 for no effect and ±100 for the full control effect
Chain of Single-stranded DNA cytosine deaminase (Homo sapiens) (Q9GZX7 whole entry, looked up): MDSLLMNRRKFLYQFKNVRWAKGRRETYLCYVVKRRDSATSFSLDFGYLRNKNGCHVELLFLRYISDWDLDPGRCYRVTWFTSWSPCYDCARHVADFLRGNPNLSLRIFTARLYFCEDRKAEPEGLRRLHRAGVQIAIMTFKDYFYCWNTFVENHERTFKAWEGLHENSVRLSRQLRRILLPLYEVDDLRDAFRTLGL
How it was run: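 Compounds (final up to 114 uM) preincubated with AID plus UDG; 250 nM DJC20/DJC23 substrate mix (4x stock) added, 4 hr at room temperature, then NaOH, 30 min. Read 1 fluorescence at 540 nm excitation, 590 nm emission.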

O=C(N[C@H](CO)[C@H](O)c1ccc([N+](=O)[O-])cc1)C(Cl)Cl
inactive: Potency [1] | outcome [2] | outcome [3] | Potency [4]

CC1=CC(=O)c2ccccc2C1=O
inactive: Potency [1] | outcome [2] | outcome [3] | Potency [4]

COc1cc([C@@H]2c3cc4c(cc3[C@H](O)[C@H]3COC(=O)[C@H]23)OCO4)cc(OC)c1OC
inactive: Potency [1] | outcome [2] | outcome [3] | Potency [4]

C#CCN[C@@H]1CCc2ccccc21
inactive: Potency [1] | outcome [2] | outcome [3] | Potency [4]

CC[C@H](C)C(=O)O[C@H]1C[C@@H](C)C=C2C=C[C@H](C)[C@H](CC[C@@H]3C[C@@H](O)CC(=O)O3)[C@H]21
inactive: Potency [1] | outcome [2] | outcome [3] | Potency [4]

N[C@@H](C(=O)N[C@@H]1C(=O)N2C(C(=O)O)=C(Cl)CS[C@H]12)c1ccccc1
inactive: activity change, negative = inhibition [1] 3% [at 9.18 µM] | activity change, negative = inhibition [2] -1.8% [at 12.6 µM] | activity change, negative = inhibition [3] 10.7% [at 11.5 µM] | activity change [4] -11.4% [at 0.858 µM]

OC(Cn1cncn1)(Cn1cncn1)c1ccc(F)cc1F
inactive: Potency [1] | outcome [2] | outcome [3] | Potency [4]

CCOC(=O)c1ccc(OC(=O)CCCCCN=C(N)N)cc1
inactive: Potency [1] | outcome [2] | outcome [3] | Potency [4]

C[C@]12C=CC(=O)C=C1CC[C@@H]1[C@@H]2C(=O)C[C@@]2(C)[C@H]1CC[C@]2(O)C(=O)CO
inactive: Potency [1] | outcome [2] | outcome [3] | Potency [4]

CCOC(=O)[C@H](CCc1ccccc1)N[C@H]1CS[C@H](c2cccs2)CN(CC(=O)O)C1=O
inactive: Potency [1] | outcome [2] | outcome [3] | Potency [4]

COc1cccc(N(C)C(=S)Oc2ccc3c(c2)CCCC3)n1
inactive: Potency [1] | outcome [2] | outcome [3] | Potency [4]

Nc1ccc(S(=O)(=O)Nc2ccccn2)cc1
inactive: Potency [1] | outcome [2] | outcome [3] | Potency [4]

CC(N)C12CC3CC(CC(C3)C1)C2 (stereo not drawn)
inactive: Potency [1] | outcome [2] | outcome [3] | Potency [4]

CC[C@H](NC(C)C)[C@H](O)c1ccc(O)c2[nH]c(=O)ccc12
inactive: Potency [1] | outcome [2] | outcome [3] | Potency [4]

CCN(C)C(=O)Oc1cccc([C@H](C)N(C)C)c1
inactive: Potency [1] | outcome [2] | outcome [3] | Potency [4]

CCC(=O)O[C@]1(C(=O)CCl)[C@@H](C)C[C@H]2[C@@H]3CCC4=CC(=O)C=C[C@]4(C)[C@@]3(F)[C@@H](O)C[C@@]21C
inactive: Potency [1] | outcome [2] | outcome [3] | Potency [4]

Cc1nnc(C(=O)NC(C)(C)c2nc(C(=O)NCc3ccc(F)cc3)c(O)c(=O)n2C)o1
inactive: Potency [1] | outcome [2] | outcome [3] | Potency [4]

CC(C(=O)O)c1ccc2c(c1)CC(=O)c1ccccc1S2 (stereo not drawn)
inactive: Potency [1] | outcome [2] | outcome [3] | Potency [4]

CNNCc1ccc(C(=O)NC(C)C)cc1
inactive: Potency [1] | outcome [2] | outcome [3] | Potency [4]

CC1(C)[C@H](C(=O)O)N2C(=O)C[C@H]2S1(=O)=O
inactive: Potency [1] | outcome [2] | outcome [3] | Potency [4]

CCOCC(O)COc1ccc(NC(=O)CC[S+](C)C)cc1 (stereo not drawn)
inactive: Potency [1] | outcome [2] | outcome [3] | Potency [4]

O=C(O)CSCC(=O)NC1CCSC1=O (stereo not drawn)
inactive: Potency [1] | outcome [2] | outcome [3] | Potency [4]

O[C@@H](CNC[C@H](O)[C@H]1CCc2cc(F)ccc2O1)[C@@H]1CCc2cc(F)ccc2O1
active: Potency [1] 26400 nM
inactive: outcome [2] | outcome [3] | Potency [4]

CC(C)OC(=O)OCOP(=O)(CO[C@H](C)Cn1cnc2c(N)ncnc21)OCOC(=O)OC(C)C
inactive: Potency [1] | outcome [2] | outcome [3] | Potency [4]

COC(=O)Nc1nc2ccc(S(=O)c3ccccc3)cc2[nH]1 (stereo not drawn)
inactive: outcome [2] | outcome [3]
active: Potency [4] 355 nM

Cc1noc(NS(=O)(=O)c2ccc(N)cc2)c1C
inactive: outcome [2] | outcome [3]

Cc1oc(=O)oc1CN1CCN(c2cc3c(cc2F)c(=O)c(C(=O)O)c2n3C(C)S2)CC1 (stereo not drawn)
inactive: Potency [1] | outcome [2] | outcome [3] | Potency [4]

COc1ccc2c(c1)c(CC(=O)OCC(=O)O)c(C)n2C(=O)c1ccc(Cl)cc1
inactive: Potency [1] | outcome [2] | Potency [4]

CC(C)Cn1cnc2c(N)nc3ccccc3c21
inactive: Potency [1] | outcome [2] | outcome [3] | Potency [4]

COc1cc2nc(N3CCCN(C)CC3)nc(NC3CCN(Cc4ccccc4)CC3)c2cc1OC
inactive: outcome [5] | outcome [6] | outcome [7]

COC(=O)Nc1nc2ccc(Sc3ccccc3)cc2[nH]1
inactive: outcome [3]
active: Potency [4] 199 nM

CC(=O)CC(c1ccccc1)c1c(O)c2ccccc2oc1=O (stereo not drawn)
inactive: outcome [2] | outcome [3]

CO[C@@H]1[C@@H](OC(N)=O)[C@@H](O)[C@H](Oc2ccc3c(O)c(NC(=O)c4ccc(O)c(CC=C(C)C)c4)c(=O)oc3c2C)OC1(C)C
inactive: Potency [1] | outcome [3]

C1CCC(C(CC2CCCCN2)C2CCCCC2)CC1 (stereo not drawn)
inactive: outcome [2] | outcome [3]
